This note sets out measurements from PubChem BioAssay AID2685 (National Center for Advancing Translational Sciences (NCATS), 2010).

Structures are written as SMILES. In all, about 320,000 compounds went through this assay and about 2,100 (0.66%) were called active. Inconclusive results (about 53%) are left out. This is one part of a sample in which actives are shown more often than they occur. Calls come from the whole dose curve; as a rule, active = well fitted inhibition curve with a large enough effect in the signal ratio, with a control signal flat (not every such curve was filed as active); inconclusive = small, poorly fitted or top-dose-only effect, or effect the other way, or a change in a side signal; inactive = flat fitted curve, though single readings scatter; the % refers to the signal ratio.
Potency is the fitted concentration of half-maximal effect.

This experiment in a line: qHTS Assay for Lipid Storage Modulators in Drosophila S3 Cells.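 For cell number change: cells counted by Cell Tracker Red CMTPX staining in the red channel.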 As to conditions: BODIPY lipid droplet fluorescence, 18-24 h, cells fed with added oleic acid; cell number change: measured here: cell count max response; series mostly up to 46.1 µM. Put shortly: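 Drosophila S3 cells got compounds at several concentrations plus oleic acid (400 uM solution). Laser-scanning cytometry with 488 nm excitation read lipid droplets at 500-530 nm and cells at 575-640 nm. Percent activity was relative to 20 uM Triacsin C.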
(In general: Quantitative high-throughput screening tests each substance at several concentrations.)
`CC1CC(C)CN(C(=O)CNC(=O)c2sc3ccccc3c2Cl)C1` (centres undefined): the Potency is 1.46 µM (active) and the cell number change turned out to be -1.35%. `CC(C)(C)C1CCC(C(=O)Nc2ccc(N3CCOCC3)cc2N2CCOCC2)CC1` (centres undefined): the Potency was 0.0731 µM (active) and the cell number change was 2.76%. The matching figures for `CCOc1ccc(S(=O)(=O)NCC2CCCO2)cc1NC(=O)c1ccccc1F` (centres undefined): “inactive” and 23.9%. The matching figures for `COC(=O)c1cc(OC)c(OC)c(OC)c1N`: “inactive” and 7.54%. As to `COc1ccc(N(CC(=O)NC2CC3CCC2C3)S(=O)(=O)c2ccc(C)cc2)cc1OC` (centres undefined), the Potency entry is “inactive” and the cell number change was 8.82%. The matching figures for `COc1ccc(CC(=O)NNC(=O)c2ccco2)cc1OC`: “inactive” and -12.7%.

For `CCc1ccc2oc(=O)cc(CN3CCN(Cc4ccccc4)CC3)c2c1`, the Potency result was “inactive” and the cell number change was 4.49%.

`CSc1nsc(SCC(=O)N2CCc3ccccc32)n1`: the Potency entry is “inactive” and the cell number change was -10.2%.

Regarding `NS(=O)(=O)c1ccc(CNc2ncnc3sccc23)cc1`, the Potency entry was “inactive” and the cell number change was determined as -15.1%. In the case of `CCn1nc(NC(=O)C(C)(C)C)c2cc3cccc(C)c3nc21`, the Potency was 2.91 µM (active) and the cell number change turned out to be 12.4%. On the same counts, the results for `O=C(O)C(C(O)c1ccc([N+](=O)[O-])cc1)[n+]1ccccc1` (centres undefined) are “inactive” and 27.3%. Turning to `COc1ccc(CCNC(=O)C2CCN(c3nccc(C)n3)CC2)cc1`, the Potency entry was “inactive” and the cell number change came out at 5.66%. In the case of `Cc1cc(Cl)ccc1NC(=O)CN1CCN(C(=O)c2ccco2)CC1`, the Potency is 4.61 µM (active) and the cell number change is 2.78%. Consider `O=C(COC(=O)c1nc(Cl)c(Cl)c(Cl)c1Cl)NCc1ccccc1`, for which the Potency entry was “inactive” and the cell number change was determined as -8.84%. The matching figures for `O=C(Nc1ccc2c(c1)OCCO2)c1ccc(Cl)c([N+](=O)[O-])c1`: 16.4 µM (active) and -0.392%. On the same counts, the results for `CC(=O)Cc1cc(=O)c2c(C)cc(O)c(C3OC(CO)C(O)C(O)C3O)c2o1` (centres undefined) are “inactive” and -1.27%. As for `O=C(CSc1ncccn1)Nc1ccccc1`, the Potency entry is “inactive” and the cell number change turned out to be 17.6%.

Take `O=C(O)CN(c1ccccc1)C1SC(=O)NC1=O` (centres undefined): the Potency was 7.31 µM (active) and the cell number change is -8.43%. Regarding `CCOc1ccc(NC(=O)CN(C)C(=O)COc2cccc3c2OC(C)(C)C3)cc1OCC`, the Potency result is “inactive” and the cell number change is -24.3%. The matching figures for `CC1(C)CC(=O)N(c2ccccc2)C1(C)O` (centres undefined): 0.164 µM (active) and 6.8%. In the case of `Cn1c2ccccc2c2nnc(SCC(=O)NC3CCCC3)nc21`, the Potency result was “inactive” and the cell number change came out at -23.7%. As for `CCCCN(CC)C(=O)c1oc2ccc(S(=O)(=O)N3CCCC3)cc2c1C`, the Potency is 11.6 µM (active) and the cell number change was -20.1%. The matching figures for `CCc1nnc(NC(=O)C2CCN(S(=O)(=O)Cc3ccccc3)CC2)s1`: “inactive” and -9.95%. Turning to `Cc1cc(C)n(-c2ccc(C(=O)NCc3ccc4c(c3)OCO4)cc2)n1`, the Potency result was “inactive” and the cell number change is -26%.

Turning to `O=C(CCN1C(=O)/C(=C/c2ccccc2)SC1=S)N[C@@H](CO)Cc1ccccc1`, the Potency result was “inactive” and the cell number change was determined as -19.2%. Take `CCCn1c(N)c(C(=O)CN(C)CC(=O)Nc2c(Cl)cccc2Cl)c(=O)[nH]c1=O`: the Potency result is “inactive” and the cell number change was -5.76%. The matching figures for `COc1ccc(OC)c(NC(=O)CCN2C(=O)c3cccc([N+](=O)[O-])c3C2=O)c1`: “inactive” and 12.8%. On the same counts, the results for `COc1ccc(NC(=O)Nc2nnc(-c3cccs3)s2)cc1` are “inactive” and -11.4%. Take `Cc1nc(CS(=O)(=O)c2ccccc2)cc(Sc2ccc(Cl)cc2)n1`: the Potency entry was “inactive”.

With `CN1CCc2c(sc(NC(=O)c3ccc(C(=O)c4ccccc4)cc3)c2C(N)=O)C1`, the Potency result was “inactive” and the cell number change is 0.647%. The matching figures for `O=C(CSc1nncs1)Nc1ccc(Cl)cn1`: “inactive” and -5.79%. With `Cc1ccc2c(CN3CCOCC3)cc(=O)oc2c1`, the Potency result is “inactive” and the cell number change amounted to 3.55%. Consider `N/C(=N\OC(=O)C12CC3CC(CC(C3)C1)C2)c1ccncc1`, for which the Potency result is “inactive” and the cell number change is -16.5%. The matching figures for `CCOc1ccc(C(C(=O)NC2CCCC2)N(CCCO)C(=O)c2ccc(-c3ccccc3)[nH]2)cc1` (centres undefined): “inactive” and 42.7%. Turning to `CCCCCCCCNC(=O)c1cccnc1SCC(=O)Nc1ccc(OC)cc1OC`, the Potency is 20.6 µM (active) and the cell number change is -25.3%. On the same counts, the results for `COc1ccc(NC(=O)CC2C(=O)NCCN2C(=O)Nc2ccc(C(F)(F)F)cc2)cc1` (centres undefined) are “inactive” and 12.2%. Take `CCc1ccc(NC(=O)Cn2c(=O)n(CCC(=O)NC3CCN(Cc4ccccc4)CC3)c(=O)c3ccccc32)cc1`: the Potency result was “inactive” and the cell number change was 3.79%. Turning to `O=C(Cc1ccc(F)cc1)Nc1c(C(=O)N2CCN(c3ncccn3)CC2)oc2ccccc12`, the Potency result is “inactive” and the cell number change was 26.3%. `CS(=O)(=O)c1ccccc1-c1nnc(NC(=O)c2ccc(S(=O)(=O)N3CCCC3)cc2)o1`: the outcome was “inactive [at 0.0737 µM]”. Take `CN(C)CCCNC(=O)C1CCNCC1`: the Potency entry was “inactive” and the cell number change was -14.6%. The matching figures for `CN(CCCNC(=O)COc1cc(=O)n(C)c2ccccc12)Cc1ccccc1`: “inactive” and 1.19%. Consider `COc1ccc(-n2ncc(C(C)NS(=O)(=O)c3ccc(C(C)=O)cc3)c2C)cc1` (centres undefined), for which the Potency result is “inactive” and the cell number change is -7.79%. On the same counts, the results for `CCCC(C(=O)NCCC(C)C)N(Cc1ccc(OC)cc1)C(=O)c1snc(C(N)=O)c1N` (centres undefined) are “inactive” and -7.72%. The matching figures for `CCC1CCCCN1CCCNC(=O)c1ccc2c(c1)NC(=O)CS2` (centres undefined): “inactive” and 20.8%.

Turning to `CCOC(=O)N1CCN(C(=O)CCSc2ccc(Cl)cc2)CC1`, the Potency entry is “inactive” and the cell number change came to -8.05%.

On to `O=C(Nc1ccccc1NC(=O)c1ccco1)c1ccccc1`, for which the Potency was 1.46 µM (active) and the cell number change was -10%. The matching figures for `CCOc1ccc(-c2noc(-c3cccnc3)n2)cc1OCC`: “inactive” and 2.29%. Regarding `COCCNc1ncnc2nc[nH]c12`, the Potency result is “inactive” and the cell number change is 7.15%.
